MEKK3 PB1 HTS: MEKK3-MEK5 PB1 interaction, increase or decrease | binding response (% of control), % at 10 µM | Q99759 | bead-based flow cytometry, Alexa488-MEK5 binding to MEKK3; actives lie on both sides; 0 = blocked by unlabeled MEK5, 100 = vehicle | actives 1.4% (n = 290,000);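 active means binding response more than 3 SD above or below the average of its plate-row segment, actives on both sides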;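 further: Alexa488 bead fluorescence after subtracting the streptavidin-only scavenger bead signal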
MEKK2 WT-MEK5: raises or lowers MEK5 binding to wildtype human MEKK2 PB1 domain; Q9Y2U5; bead flow cytometry, Alexa488-MEK5 binding to MEKK2 WT; actives lie on both sides; binding response (% of control), % at 10 µM; actives 1.1% (n = 290,000); AID 1531; in the data active means binding response below about 67% or above about 130%
SUMO Mot1 rescue: inhibitors of SUMOylation pathway: yeast Mot1-301 growth rescue; growth rescue, % at 18.8 µM; actives 1% (n = 320,000); S. cerevisiae Mot1-301 growth rescue, ATP luminescence, 38.5C; percent above DMSO median, 100 means doubled; AID 2716;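 active means every valid replicate shows activation above 250% relative to neutral control wells; inactive means the rest, any valid replicate at or below 250%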;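 further: OY570 slx delta 5 strain wells were the positive control but not used for scaling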
MEKK2mut PB1 HTS: signal of MEK5 binding to mutant human MEKK2 PB1 domain. bead flow cytometry, Alexa488-MEK5 binding to MEKK2 mutant. percent response, % at 10 µM. actives 0.35% (n = 290,000); in the data active means percent response above about 24%, passing the limit was not always enough
CHT inh: inhibits the human high affinity choline transporter; Q9GZV3; CHT-expressing cells, membrane potential dye, choline response; stronger effect = lower value; B-score at 10 µM; actives 0.86% (n = 310,000); AID 488975;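 active means B-score over 3 SD under the library average, and starting fluorescence ratio not unusually high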;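 further: choline stimulus applied at its EC90 after an EC20 pre-addition; B-score computed on integrated fluorescence ratio after choline addition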
Target sequence (Q9GZV3 whole entry, looked up): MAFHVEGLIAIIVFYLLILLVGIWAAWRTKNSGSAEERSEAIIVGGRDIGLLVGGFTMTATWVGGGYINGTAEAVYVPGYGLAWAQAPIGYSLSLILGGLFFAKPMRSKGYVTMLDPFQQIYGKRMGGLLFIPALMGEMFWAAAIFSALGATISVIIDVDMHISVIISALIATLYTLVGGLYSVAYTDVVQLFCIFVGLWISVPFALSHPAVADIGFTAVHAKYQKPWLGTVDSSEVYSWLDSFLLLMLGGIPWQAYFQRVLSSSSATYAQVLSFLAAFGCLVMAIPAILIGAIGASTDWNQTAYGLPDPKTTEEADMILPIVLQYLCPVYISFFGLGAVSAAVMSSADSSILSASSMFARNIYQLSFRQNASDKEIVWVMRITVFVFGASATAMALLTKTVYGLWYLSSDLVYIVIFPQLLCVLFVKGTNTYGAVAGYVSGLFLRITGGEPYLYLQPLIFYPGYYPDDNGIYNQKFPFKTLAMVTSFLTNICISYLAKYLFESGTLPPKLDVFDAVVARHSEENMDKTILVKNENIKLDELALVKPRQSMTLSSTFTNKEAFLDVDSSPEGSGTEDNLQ
CHT PAM: allosteric activators of human choline transporter CHT; Q9GZV3; CHT-expressing cells, membrane potential dye, choline EC20; stronger effect = higher value; LV-AA mutant CHT in HEK293 cells; B-score at 10 µM; actives 0.49% (n = 310,000); AID 488977;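 active means initial fluorescence not abnormally high and integrated response B-score, plate-corrected, over 3 SD above library mean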
Mot1 SUMO dose: inhibits SUMO pathway, affecting Mot1-301 yeast growth. shares compounds with SUMO Mot1 rescue. growth activity, percent, % at 42 µM. AID 493004. S. cerevisiae Mot1-301 galactose growth, ATP luminescence, 24 h; -100 = growth of slx-deleted rescue strain. 2,300 tested, under 10 active;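 active means Signal drops as the depositor expects, and the fitted half-maximal dose is no more than ten times the top valid tested dose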;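 further: more negative values mean stronger growth rescue toward the control strain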
An asterisk follows results filed as active. Hits are enriched below; roughly 4.1% of the tested compounds scored in any of these assays.

How did CN(C)c1ccc(C(=O)N2CCCC(CCC(=O)N3CCN(c4ccccn4)CC3)C2)cc1 (configuration not stated) do in these assays?
MEKK3 PB1 HTS: 104; MEKK2 WT-MEK5: 110; SUMO Mot1 rescue: 554*; MEKK2mut PB1 HTS: 5; CHT inh: inactive; CHT PAM: inactive; Mot1 SUMO dose: 0

How did O=C(NCC(c1cccs1)N1CCOCC1)c1ccccc1NS(=O)(=O)c1cc([N+](=O)[O-])ccc1Cl (configuration not stated) do in these assays?
MEKK3 PB1 HTS: 96; MEKK2 WT-MEK5: 93; SUMO Mot1 rescue: 504*; MEKK2mut PB1 HTS: -3; CHT inh: inactive; CHT PAM: inactive; Mot1 SUMO dose: -1

What do the screens show for `Cc1ccc2[nH]c3c(N4CCc5ccccc5C4)ncnc3c2c1`?
MEKK3 PB1 HTS: 95; MEKK2 WT-MEK5: 139; MEKK2mut PB1 HTS: 15; CHT inh: inactive; CHT PAM: inactive

How did CN(C)/C=N/NC(=O)c1ccccc1 do in these assays?
MEKK3 PB1 HTS: 94; MEKK2 WT-MEK5: 98; SUMO Mot1 rescue: 921*; MEKK2mut PB1 HTS: -3; CHT inh: inactive; CHT PAM: inactive; Mot1 SUMO dose: 1

What do the screens show for `O=C(C1CCC(CNc2c(N3CCCCC3)c(=O)c2=O)CC1)N1CCN(C2CCCCC2)CC1` (configuration not stated)?
MEKK3 PB1 HTS: 93; MEKK2 WT-MEK5: 87; SUMO Mot1 rescue: 499*; MEKK2mut PB1 HTS: -7; CHT inh: inactive; CHT PAM: inactive; Mot1 SUMO dose: 1

Results for c1ccc(COc2ccc3nocc3c2)cc1 ?
SUMO Mot1 rescue: -14; CHT inh: inactive; CHT PAM: inactive

What do the screens show for `O=C(CN1CCCCC1)N1c2ccccc2CCc2ccccc21`?
SUMO Mot1 rescue: 7; CHT inh: inactive; CHT PAM: inactive

Results for CC1CCN(S(=O)(=O)N2CCC(C(=O)NCCN3CCOCC3)CC2)CC1 ?
MEKK3 PB1 HTS: 77; MEKK2 WT-MEK5: 83; SUMO Mot1 rescue: 2; MEKK2mut PB1 HTS: -13; CHT inh: inactive; CHT PAM: inactive

Results for CC(C)(C)n1nnnc1C(c1ccc(Cl)cc1)N(Cc1cccnc1)Cc1ccco1 (configuration not stated) ?
MEKK3 PB1 HTS: 94; MEKK2 WT-MEK5: 97; SUMO Mot1 rescue: 437*; MEKK2mut PB1 HTS: -2; CHT inh: inactive; CHT PAM: inactive; Mot1 SUMO dose: -1

Results for O=C(NC1CCSc2ccccc21)c1cc(S(=O)(=O)N2CCOCC2)ccc1Cl (configuration not stated) ?
SUMO Mot1 rescue: -3; CHT inh: inactive; CHT PAM: inactive

What do the screens show for `COc1ccc(/C=N/NC(=O)c2c(C)nc3ccccn23)cc1[N+](=O)[O-]`?
MEKK3 PB1 HTS: 93; MEKK2 WT-MEK5: 91; SUMO Mot1 rescue: 569*; MEKK2mut PB1 HTS: -14; CHT inh: inactive; CHT PAM: inactive; Mot1 SUMO dose: 0

How did Cc1sc(NC(=O)c2ccc(Br)s2)c(C(N)=O)c1C do in these assays?
MEKK3 PB1 HTS: 99; MEKK2 WT-MEK5: 94; SUMO Mot1 rescue: 408*; MEKK2mut PB1 HTS: -7; CHT inh: inactive; CHT PAM: inactive; Mot1 SUMO dose: -2

How did O=C(Cn1nc(-c2ccc(Cl)cc2)c2ccccc2c1=O)NN1CCOCC1 do in these assays?
MEKK3 PB1 HTS: 96; MEKK2 WT-MEK5: 98; SUMO Mot1 rescue: -12; MEKK2mut PB1 HTS: -5; CHT inh: inactive; CHT PAM: inactive

Results for Cc1cc(C)n(C(=O)c2ccccc2[N+](=O)[O-])n1 ?
MEKK3 PB1 HTS: 103; MEKK2 WT-MEK5: 102; SUMO Mot1 rescue: 438*; MEKK2mut PB1 HTS: 6; CHT inh: inactive; CHT PAM: inactive; Mot1 SUMO dose: 0

Compound activity (PubChem BioAssay)
